PubChem BioAssay AID2284347 (EPA ToxCast)
Records with an inconclusive call do not appear. The source made the active and inactive calls. How the source made its calls: active means hit-call score of the fitted dose curve at least 0.9, where 1 is the maximum; inconclusive means response in the unintended direction; inactive means score below 0.9.

These molecules were tested on rainbow trout Peroxisome Proliferator-activated Receptor alpha (PPARa), gene 110490141 (assay: ATG_rtPPARa_EcoTox2: Attagene TRANS-FACTORIAL EcoTox-2 HepG2 Assay for rainbow trout Peroxisome Proliferator-activated Receptor alpha (PPARa)).
Method: ATG_EcoTox2 is a cell-based, multiplexed assay created by modifying the existing Attagene TRANS-FACTORIAL system to include a panel of nuclear receptors from some or all the following species: human (Homo sapiens), african clawed frog (Xenopus laevis), rainbow trout (Oncorhynchus mykiss), japanese medaka (Oryzias latipes), and zebrafish (Danio rerio). The ECOTOX2-FACTORIAL format uses HepG2, a human liver cell line, with measurements taken at 24 hours after chemical dosing in a 24-well plate. ATG_rtPPARa_EcoTox2 is one of 29 assay components calculated in the ATG_EcoTox2 assay. It is designed to make measurements of mRNA induction, a form of inducible reporter, as detected with fluorescence intensity signals by Reverse transcription polymerase chain reaction (RT-PCR) and Capillary electrophoresis technology.The assay endpoint […] was analyzed in the positive analysis fitting direction relative to DMSO as the negative control and baseline of activity. Using a type of inducible reporter, measures of mRNA for gain-of-signal activity can be used to understand the reporter gene at the transcription factor-level as they relate to the gene PPARa. Furthermore, this assay endpoint can be referred to as a primary readout, because this assay has produced multiple assay endpoints where this one serves a reporter gene function. To generalize the intended target to other relatable targets, this assay endpoint is annotated to the nuclear receptor intended target family, where the subfamily is non-steroidal.
Human liver HepG2 cells are transiently transfected with multiple reporter transcription units (MRTUs) in 6-well plates using FuGene 6 reagent (Roche; 3 ml FuGene/1 mg DNA). The MRTU constructs are regulated by a cis-regulating element (promoter). Each RTU expresses a GAL4-UAS that regulates the transcription of a nearby target reporter gene sequence. A major difference between the CIS and TRANS system is that in CIS activities of endogenous TFs are measured, whereas the TRANS assay evaluates changes in activities of exogenous, chimeric NR-Gal4 proteins. […] At the end of 24 hour incubation, total RNA was isolated using TriZol reagent (Invitrogen). The isolated RNA is then reverse-transcribed using oligo(dT) primer and Mo-MLV reverse transcriptase (Invitrogen) with DNAse I (Ambion) treatment for 30 min. The one-tenth of the produced cDNA was amplified by PCR using Taq DNA polymerase (Invitrogen) and two reporter sequence-specific primers. The PCR products were fluorescently labeled by primer extension with 6-arboxyfluorescein (6-FAM) 5'-labeled reporter sequence-specific primer (2 min at 95 C, 20 s at 68 C and 10 min at 72 C) and these products were digested with 5U of HpaI (New England Biolabs) for 2h at 37 C. The fragments were purified using Qiaquick PCR columns (Qiagen), analyzed on an ABI 3130xL genetic analyzer (Applied Biosystems) with peak positions identified by using a set of X-rhodamine (ROX)-labeled MapMarker1000 molecular weight standards (BioVentures). The raw capillary electrophoresis data was processed using Attagraph software (Attagene).

| Structure (SMILES) | AC50 | outcome |
| --- | --- | --- |
| CC(C)(Oc1ccc(C2CC2(Cl)Cl)cc1)C(=O)O (configuration not stated) | 75.3 µM (active) |  |
| CC(C)OC(=O)C(C)(C)Oc1ccc(C(=O)c2ccc(Cl)cc2)cc1 |  | inactive |
| Cc1cccc(Nc2cc(Cl)nc(SCC(=O)O)n2)c1C | 25 µM (active) |  |
| CC(C)(Oc1ccc(CCNC(=O)c2ccc(Cl)cc2)cc1)C(=O)O | 41.3 µM (active) |  |
| CC(c1cc2ccccc2s1)N(O)C(N)=O (configuration not stated) |  | inactive |
| Cc1ccc(C)c(OCCCC(C)(C)C(=O)O)c1 | 10.4 µM (active) |  |
| CN(CCOc1ccc(CC2SC(=O)NC2=O)cc1)c1ccccn1 (configuration not stated) | 6.15 µM (active) |  |
| CC(C)(Oc1ccc(Cl)cc1)C(=O)O |  | inactive |
| C[C@]12C=CC(=O)C=C1CC[C@@H]1[C@@H]2C(=O)C[C@@]2(C)[C@H]1CC[C@]2(O)C(=O)CO |  | inactive |
| Cc1nc(-c2ccc(C(F)(F)F)cc2)sc1C(=O)NCc1ccc(OC(C)(C)C(=O)O)cc1 | 0.0823 µM (active) |  |
| C[C@@H]1C[C@H]2[C@@H]3CCC4=CC(=O)C=C[C@]4(C)[C@@]3(F)[C@@H](O)C[C@]2(C)[C@@]1(O)C(=O)COP(=O)(O)O |  | inactive |
| C=C(c1ccc(C(=O)O)cc1)c1cc2c(cc1C)C(C)(C)CCC2(C)C |  | inactive |
